The panel holds about 83,000 compounds, 20% with a hit somewhere; the sample as a whole holds those more often.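 Treatment: one concentration, 48 hours, 96-well format. Scoring: percent growth, with anything below 10 considered active.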 Unmarked numbers belong to inactive results. Calls of active or inactive are those of the source.
System: MOLT-4 leukemia
Assay: NCI-60 one-dose screen, 48 h (100 = growth as untreated, 0 = no growth, -100 = all killed)
Conditions: 10 µM unless noted
Method: Growth inhibition of the MOLT-4 human tumor cell line is measured as a screen for anti-cancer activity. Cells are grown in 96 well plates and exposed to the test compound for 48 hours. Compounds are tested at a single concentration, which is 10^-5 M for most compounds. The reported endpoint is percent growth (GI% or GIPRCNT), where numbers from 0 - 100% represent growth inhibition, and numbers from -100% - 0 represent cell death. For example, a value of 40 represents 60% growth inhibition. A value of 0 means no net growth occurred over the course of the experiment. A value of -40 indicates 40% of cells at the beginning of the experiment died by the end of the experiment. A value of -100 means all cells are dead at the end of the experiment.
NCI-60 Human Tumor Cell Lines Screen was performed using the standard one-dose NCI protocol, which is described in more detail at https://dtp.cancer.gov/discovery_development/nci-60/default.htm.
Compounds with GIPRCNT values below 10 were considered active. Activity score was based on GIPRCNT using the following formula: […]
Score is 0 for GIPRCNT values of 100 or above, 50 for GIPRCNT values of 0, and 100 for GIPRCNT values of -100.

| SMILES | growth |
| --- | --- |
| COc1ccc(C2=NNC(c3cc(Cc4ccc(O)c(C5CC(c6ccc(OC)cc6)=NN5)c4)ccc3O)C2)cc1 (stereo not given) | 18.4% |
| COc1ccc(-c2c(N)noc2-c2cc(OC)c3c(c2)OCCO3)cc1 | 10.3% |
| O=C(CCc1nnc2sc(Cc3ccccc3Cl)nn12)c1nc2ccccc2[nH]1 | 72.9% |
| O=C(/C=C/c1ccccc1)CC(c1ccccc1)N1CCOCC1 (stereo not given) | 78.4% |
| COc1cc(C2NC(c3ccc(Cl)cc3)C(C)/C(=N/NC(N)=S)C2C)cc(OC)c1OC (stereo not given) | 70.7% |
| O=C1Nc2ccccc2C12Nc1cc(Cl)ccc1S2 (stereo not given) | 60.1% |
| C[n+]1c2ccccc2c(Nc2ccc(N3CCCCC3)cc2)c2[nH]c3ccccc3c21 | -63.4% (active) |
| COc1cc2c(c(OC)c1OC)CCc1cnoc1-2 | 127% |
| CCc1[nH]nc(-c2ccc(OC)cc2)c1-c1ccccc1OCCN(CC)CC | 85.8% |
| O=C1c2ccccc2-c2c1nc1ccccc1[n+]2[O-] | 95.8% |
| COc1cc2c(cc1OC)C1CCN3C(=O)CCC3N1CC2 (stereo not given) | 97.3% |
| CC[C@]1(O)CC2CN(CCc3c([nH]c4ccccc34)[C@@](C(=O)OC)(c3cc4c(cc3OC)N(C)[C@H]3[C@@](O)(C(=O)OC)[C@H](OC(C)=O)[C@]5(CC)C=CCN6CC[C@]43[C@@H]65)C2)C1 (stereo not given in full) | 16.4% |
| Cc1ccc2c(c1)C(=O)/C(=C/c1ncc([N+](=O)[O-])n1C)O2 | -2.13% (active) |
| C/C(=N/N=C(N)N)c1ccc(N)cc1 | 109% |
| COc1ccc(C(=O)C(C)Br)cc1OC (stereo not given) | 71.3% |
| O=[N+]([O-])c1ccc(N/N=C\c2ccccc2[N+](=O)[O-])nc1 | 93.5% |
| O=C(Nc1ncc([N+](=O)[O-])s1)c1cccc([N+](=O)[O-])c1 | 27.8% |
| COc1cc2c(c(OC)c1OC)-c1ccc(NN(C(=O)c3ccccc3)C(=O)c3ccccc3)c(=O)cc1[C@@H](NC(C)=O)CC2 (tested in a mixture with another compound) | 22.8% |
| O=C1c2ccccc2C(=O)c2c1cccc2-n1nnc2ccccc21 | 96% |
| COc1cc2c(C#N)n3c(c2cc1OC)C(=O)C(c1ccccc1)Oc1ccccc1-3 (stereo not given) | 63.4% |

| SMILES | growth |
| --- | --- |
| CCC(c1ccccc1)c1noc(CCN(CC)CC)n1 (stereo not given) | 83% |
| CCC(C)(C)C(=O)O[C@H]1C[C@@H](C)C=C2C=C[C@H](C)[C@H](CC[C@@H]3C[C@@H](O)CC(=O)O3)[C@H]21 | 72.8% |
| O=C1NCC(Nc2ccc(Br)cc2Cl)C(=O)N1 (stereo not given) | 109% |
| CCN(CC)CCNc1ccc(Cl)cc1Cl | 95.9% |
| Nc1c2ccccc2nc2ccccc12 (tested in a mixture with another compound) | 15.4% |
| C=C(C[C@@](O)(C(=O)Oc1ccccc1)C(=O)C1CCCCC1)c1ccccc1 | 101% |
| O=C(/C=C/c1ccc(Cl)cc1)c1ccccc1 | 96.7% |
| COc1ccc(/C=C/C(=O)Nc2cccnc2Nc2ccc(F)cc2)cc1 | 80.1% |
| COc1ccc(/C=C2\NC(=S)NC2=O)cc1 | 110% |
| N#CCNc1ccccc1N | 85.1% |
| O=C(N1CCC(CN=c2cc3n(-c4ccc(Cl)cc4)c4ccccc4nc-3cc2Nc2ccc(Cl)cc2)CC1)N1CC1 | -22.6% (active) |
| Cc1cc2c(C#N)n3c(c2cc1C)C(=O)C(c1ccccc1)Oc1ccccc1-3 (stereo not given) | 69.2% |
| NC(=O)N/N=C/c1ccc(Br)o1 | 97.9% |
| COc1cc(/C=C/C(=O)Nc2ccc3c(c2)/C(=C\c2cccn2C)C(=O)N3)cc(OC)c1OC | 50.8% |
| COc1cc(/C=C/C(=O)c2ccc(F)cc2)ccc1OCCCCCOc1cc2c(cc1OC)C(=O)N1CCCC1C=N2 (stereo not given) | -28.9% (active) |
| CN1COc2ccc3ccccc3c2C1 | 90.6% |
| CSc1ccc2c(c1)N(CCC1CCCCN1C)c1ccccc1S2 (stereo not given) | 40.5% |
| COc1ccc2c(c1)nc(N)c1c3ccccc3cn21 | 73.8% |
| C[N+]1(CCC[N+]2(C)C[C@@H]3[C@H](C2)[C@@H]2C=C[C@H]3C2)CCOCC1 (stereo not given in full) | 108% |
| COc1cc(-c2cc(C(=O)Nc3nc4ccccc4s3)nc3cc(-c4ccccc4)nn23)cc(OC)c1OC | 76% |

— PubChem BioAssay (NCI)
